This passage reports composite z-score and z-score results from PubChem BioAssay.

The structures appear in SMILES notation. Active and inactive are the calls of the source.

The subject of experiment [1] is Wnt5a (protein binding on small-molecule microarray). The experiment can be described thus: Wnt5a binders on small-molecule microarray, primary screen, biophysical, 635/667 nm fluorescence (AID 1142).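 Also: fluorescence read at 667 nm with signal to noise per printed feature.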 Conditions: 635 nm fluorescence, higher = more signal.
Experiment [2] is described as follows: cell viability in Huh7 cells, primary screen, cytotoxicity control for HCV replication inhibitor project, CellTiter-Glo luminescence, basal, 48 h (AID 1143).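 Also: Huh7 hepatoma cells carrying a hepatitis C replication reporter with no stimulus; test concentration not given here.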 Conditions: Huh7 HCV replicon, higher = more signal, called active from +8 up or from −8 down.
Experiment [3] can be described thus: CREB reporter modulators without forskolin, primary screen, cell-based, PC12, CRE-LacZ reporter, unstimulated (AID 1145). The conditions noted are these: no forskolin, luminescence, 4.5 h, higher = more signal, called active from +8 up or from −8 down.
Experiment [4] in a line: CREB reporter modulators under forskolin, primary screen, cell-based, PC12, CRE-LacZ reporter, forskolin-stimulated (AID 1146).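 Also: PC12 cells with 6xCRE LacZ reporter stimulated by forskolin 10 µM; beta-galactosidase reporter signal reflecting CREB driven transcription.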 The conditions noted are these: luminescence, 4.5 h, higher = more signal, called active from +8 up or from −8 down.
Experiment [5] has as its target Streptavidin (Streptomyces avidinii) (UniProt P22629). As to the kind of experiment: streptavidin binders on small-molecule microarray, primary screen, artefact control for SMM compound annotation, biophysical, 635/667 nm fluorescence (AID 1147).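 Also: signal reflects streptavidin binding to arrayed compounds as a control protein.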 The conditions noted are these: streptavidin binding, higher = more signal.
Experiment [6] in a line: small-molecule binders of probe aInhba, primary screen, biochemical, small-molecule microarray, 635/667 nm fluorescence (AID 1148).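 Also: score merges 667nm spot fluorescence with signal-to-noise for antibody binding to printed compounds.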 The conditions noted are these: higher = more signal.
For experiment [7], the target named is Torsin-1A (Homo sapiens) (UniProt O14656). The experiment can be described thus: torsin A binders from cell lysate, primary screen, small-molecule microarray, wild-type, 635/667 nm (AID 1149). Conditions: COS7 hTOR1A-WT lysate, 635 nm fluorescence, higher = more signal.
Chain of Torsin-1A (Homo sapiens) (O14656 whole entry, looked up): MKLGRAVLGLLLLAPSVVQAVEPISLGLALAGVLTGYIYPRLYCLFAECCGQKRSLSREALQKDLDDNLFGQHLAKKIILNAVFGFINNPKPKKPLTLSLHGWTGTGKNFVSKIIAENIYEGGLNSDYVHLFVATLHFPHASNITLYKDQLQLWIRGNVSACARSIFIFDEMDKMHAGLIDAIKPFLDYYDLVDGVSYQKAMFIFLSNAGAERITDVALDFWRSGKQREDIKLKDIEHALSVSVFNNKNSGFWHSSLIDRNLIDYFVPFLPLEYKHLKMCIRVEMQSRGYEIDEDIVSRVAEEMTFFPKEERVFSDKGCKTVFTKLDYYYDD
Experiment [8] shares this target. As to the kind of experiment: small-molecule binders of mutant TOR1A in lysate, primary screen, cell lysate, small-molecule microarray, COS7 lysate, 635/667 nm fluorescence (AID 1150).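 Also: score pools 667 nm emission and signal to noise measuring lysate protein binding.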 Conditions: COS7 hTOR1A mutant lysate, 635 nm fluorescence, higher = more signal.
Experiment [9] has as its system Sonic hedgehog protein (Shh). As to the kind of experiment: small-molecule binders of Shh protein, primary screen, biochemical, small-molecule microarray, 635/667 nm fluorescence (AID 1151).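 Also: Shh protein binding to compounds spotted on small-molecule microarray slides; score combines spot fluorescence intensity with signal-to-noise across triplicate slides.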 Conditions: small-molecule microarray binding, 635 nm fluorescence; higher = more signal.
The nature of experiment [10]: E. coli DRC41 culture turbidity changes, primary screen, E. coli filamentation inducer project, strain DRC41, OD650, 48 h (AID 1152).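 Also: E. coli MC1000 strain DRC41 lacking acrAB efflux pump and sulA.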 The conditions noted are these: E. coli DRC41 (acrAB sulA), higher = more signal, called active from +8 up or from −8 down.
A short description of experiment [11]: small-molecule binders of probe aLefty1, primary screen, biochemical, small-molecule microarray, 635/667 nm fluorescence (AID 1153).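 Also: score merges spot fluorescence with signal-to-noise ratio from the scanned slide images.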 The conditions noted are these: higher = more signal.
Experiment [12] is described as follows: PSAC antagonists in infected red cells, primary screen, cell-based, P. falciparum Indochina, OD700, 1 h (AID 1154). The conditions noted are these: P. falciparum Indochina infected RBC osmotic lysis, higher = more signal, called active from +8 up or from −8 down.
Experiment [13] can be described thus: PSAC antagonists in infected red cells, primary screen, cell-based, P. falciparum Indochina, OD700, 2 h (AID 1155).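 Also: lysis reports solute entry through the parasite surface anion channel PSAC; channel blockers reduce lysis of infected cells.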 The conditions noted are these: P. falciparum Indochina infected erythrocytes, osmotic lysis OD700; higher = more signal, called active from +8 up or from −8 down.
Experiment [14] is described as follows: osmotic lysis modulators in infected erythrocytes, primary screen, PSAC antagonist project, cell-based, P. falciparum Indochina, OD700, 3 h (AID 1156). The conditions noted are these: higher = more signal, called active from +8 up or from −8 down.
Experiment [15] is described as follows: PSAC antagonists in infected red cells, primary screen, cell-based, P. falciparum Indochina, OD700, 18 h (AID 1157). Conditions: P. falciparum Indochina infected erythrocytes, osmotic lysis OD700, 18 h; higher = more signal, called active from +8 up or from −8 down.
Experiment [16] can be described thus: modulators of S6 phosphorylation in cells, primary screen, cell-based, A549, cytoblot, luminescence, serum-stimulated (AID 1158).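 Also: serum-stimulated A549 lung adenocarcinoma cells; signal is phosphorylated S6 detected by cytoblot immunostaining with HRP secondary.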 Conditions: A549 phospho-S6 cytoblot, 5 h, higher = more signal.
Experiment [17] addresses NADPH oxidase 2 (Homo sapiens) (UniProt P04839). As to the kind of experiment: NOX2-dependent H2O2 signal modulators, primary screen, NOX inhibitor project, cell-based, HEK293-NOX2, PMA-stimulated, Amplex Red fluorescence (AID 1159). Also: test concentration not given here. The conditions noted are these: 45 min, higher = more signal, called active from +8 up or from −8 down.
For experiment [18], the target named is NADPH oxidase 4 (Homo sapiens) (UniProt Q9NPH5). As to the kind of experiment: NOX4-dependent H2O2 signal modulators, primary screen, NOX inhibitor project, cell-based, HEK293-NOX4, tetracycline-induced, Amplex Red fluorescence (AID 1160). The conditions noted are these: 45 min, higher = more signal, called active from +8 up or from −8 down.
Chain of NADPH oxidase 4 (Homo sapiens) (Q9NPH5 whole entry, looked up): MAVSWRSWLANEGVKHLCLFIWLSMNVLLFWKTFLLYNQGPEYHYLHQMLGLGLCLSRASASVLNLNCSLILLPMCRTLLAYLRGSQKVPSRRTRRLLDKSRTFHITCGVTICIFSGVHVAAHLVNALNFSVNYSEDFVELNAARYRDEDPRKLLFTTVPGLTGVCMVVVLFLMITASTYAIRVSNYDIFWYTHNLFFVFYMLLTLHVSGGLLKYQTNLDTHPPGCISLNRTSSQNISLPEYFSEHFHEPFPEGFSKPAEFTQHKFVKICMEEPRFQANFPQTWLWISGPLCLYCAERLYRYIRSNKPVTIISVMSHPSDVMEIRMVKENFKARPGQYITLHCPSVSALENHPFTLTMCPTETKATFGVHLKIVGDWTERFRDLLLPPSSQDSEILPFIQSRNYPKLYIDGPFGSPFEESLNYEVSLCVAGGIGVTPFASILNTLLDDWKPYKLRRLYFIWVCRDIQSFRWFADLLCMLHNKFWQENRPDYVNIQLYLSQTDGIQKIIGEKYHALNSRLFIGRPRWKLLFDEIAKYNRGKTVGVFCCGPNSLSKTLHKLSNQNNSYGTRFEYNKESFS
Experiment [19] deals with NADPH oxidase 5 (Homo sapiens) (UniProt Q96PH1). As to the kind of experiment: NOX5-dependent H2O2 signal modulators, primary screen, NOX inhibitor project, cell-based, HEK293-NOX5, Amplex Red fluorescence (AID 1161). Conditions: HEK293-NOX5, ionomycin, 45 min, higher = more signal.
Chain of NADPH oxidase 5 (Homo sapiens) (Q96PH1 whole entry, looked up): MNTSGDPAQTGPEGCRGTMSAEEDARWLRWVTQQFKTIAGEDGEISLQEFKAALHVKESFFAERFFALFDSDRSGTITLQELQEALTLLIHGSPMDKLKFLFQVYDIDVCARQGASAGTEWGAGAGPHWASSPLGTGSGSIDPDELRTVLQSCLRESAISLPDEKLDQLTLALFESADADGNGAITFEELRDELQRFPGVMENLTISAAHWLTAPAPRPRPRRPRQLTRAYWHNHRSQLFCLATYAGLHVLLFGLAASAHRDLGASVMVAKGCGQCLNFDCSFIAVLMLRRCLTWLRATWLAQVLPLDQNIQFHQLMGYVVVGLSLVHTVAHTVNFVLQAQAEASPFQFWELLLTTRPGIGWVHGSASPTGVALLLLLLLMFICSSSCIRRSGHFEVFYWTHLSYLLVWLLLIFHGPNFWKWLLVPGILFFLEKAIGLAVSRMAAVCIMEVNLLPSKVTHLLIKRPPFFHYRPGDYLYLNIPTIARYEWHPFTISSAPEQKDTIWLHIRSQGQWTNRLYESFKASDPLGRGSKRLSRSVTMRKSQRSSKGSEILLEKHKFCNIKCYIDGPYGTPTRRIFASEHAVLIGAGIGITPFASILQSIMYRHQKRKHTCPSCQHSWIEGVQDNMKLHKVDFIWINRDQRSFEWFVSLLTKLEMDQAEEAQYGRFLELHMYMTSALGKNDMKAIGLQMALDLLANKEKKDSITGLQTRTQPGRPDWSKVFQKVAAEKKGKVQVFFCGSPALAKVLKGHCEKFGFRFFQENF
A short description of experiment [20]: A549 cell viability effects, profiling panel, calcein-AM fluorescence, 48 h, basal (AID 1162). Also: test concentration not given here. Conditions: higher = more signal.

Chain of NADPH oxidase 2 (Homo sapiens) (P04839 whole entry, looked up): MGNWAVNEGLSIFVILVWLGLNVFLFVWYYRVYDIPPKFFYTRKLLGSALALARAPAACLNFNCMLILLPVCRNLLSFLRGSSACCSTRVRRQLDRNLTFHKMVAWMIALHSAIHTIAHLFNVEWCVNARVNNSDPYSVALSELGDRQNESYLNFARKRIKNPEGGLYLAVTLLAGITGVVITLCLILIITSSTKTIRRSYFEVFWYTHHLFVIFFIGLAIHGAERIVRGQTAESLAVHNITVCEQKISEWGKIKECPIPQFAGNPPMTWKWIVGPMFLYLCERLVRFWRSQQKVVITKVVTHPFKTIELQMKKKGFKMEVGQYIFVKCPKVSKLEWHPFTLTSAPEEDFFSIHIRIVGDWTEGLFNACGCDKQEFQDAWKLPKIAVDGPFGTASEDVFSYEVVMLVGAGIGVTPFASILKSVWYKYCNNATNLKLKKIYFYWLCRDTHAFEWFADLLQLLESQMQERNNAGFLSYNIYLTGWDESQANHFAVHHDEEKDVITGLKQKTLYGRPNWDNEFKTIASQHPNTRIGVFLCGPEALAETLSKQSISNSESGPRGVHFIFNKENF
Chain of Streptavidin (Streptomyces avidinii) (P22629 whole entry, looked up): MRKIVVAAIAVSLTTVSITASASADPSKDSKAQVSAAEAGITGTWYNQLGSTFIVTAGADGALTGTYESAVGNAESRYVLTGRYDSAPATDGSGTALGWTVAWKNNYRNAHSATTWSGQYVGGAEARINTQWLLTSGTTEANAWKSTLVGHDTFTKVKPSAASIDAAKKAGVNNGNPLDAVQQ

Take `C/C=C/[C@@H](CCn1cc(CCO[Si](C(C)C)(C(C)C)C(C)C)nn1)[Si](C)(C)c1ccc(OC)cc1`: the composite z-score is -0.569 in experiment [1]; -1.27 in experiment [5]; -0.39 in experiment [6]; -0.72 in experiment [7]; 0.741 in [8]; -0.526 in experiment [9]. The molecule further displayed a composite z-score in experiment [11] of -0.315. Further, the z-score in [2] was -3.19 (inactive); in [3], 3.29 (inactive); in experiment [4], -1.01 (inactive); in experiment [10] it was 0.415 (inactive); in [12] it was 0.305 (inactive); in experiment [13], 0.0452 (inactive). The z-score was -0.606 (inactive) in experiment [14]; -1.92 (inactive) in [15]; 2.96 in experiment [16]; -0.937 (inactive) in experiment [17]; 0.0135 (inactive) in [18]; -0.497 in [19]. For the same molecule, the z-score in experiment [20] was 1.74.
With `COc1ccc([Si](C)(C)[C@H]2[C@H](CC(=O)N(CCO)Cc3ccccc3)O[C@@]3(C(=O)N(Cc4cccc(N5C(=O)COc6ccccc65)c4)c4ccccc43)[C@@H]2C)cc1`, the composite z-score in [1] stood at 0.223; in [5] it was 0.224; in experiment [6] it was 0.0566; in experiment [7], 0.275; in experiment [8], 0.493; in experiment [9] it was 2.03. This molecule also returned a composite z-score in [11] of 0.0437. The z-score in [2] was -3.26 (inactive); in [3], 2.61 (inactive); in [4] it was -1.58 (inactive); in experiment [10] it was 2.01 (inactive); in [12], 12.7 (active); in experiment [13] it was 2.77 (inactive). Besides, the z-score was 0.144 (inactive) in [14]; 1.28 (inactive) in experiment [15]; 0.721 in experiment [16]; 0.0235 (inactive) in experiment [17]; 0.789 (inactive) in experiment [18]; 2.17 in experiment [19]. In addition, the z-score in experiment [20] was 0.0715.
Consider `CC(C)[C@@H](C(=O)O)n1cc(-c2ccccn2)nn1`, for which the composite z-score is -0.267 in experiment [1]; 0.62 in experiment [5]; 0.202 in experiment [6]; 0.417 in experiment [7]; 0.567 in experiment [8]; 0.673 in experiment [9]. Further, the composite z-score in [11] was -0.0559. The z-score was 0.715 (inactive) in experiment [2]; -0.201 (inactive) in experiment [3]; 0.159 (inactive) in experiment [4]; 2.01 (inactive) in experiment [10]; -0.0828 (inactive) in experiment [12]; 0.0486 (inactive) in [13]. Moreover, the z-score in experiment [14] is 0.322 (inactive); in experiment [15], 0.0401 (inactive); in experiment [16], 0.0264; in [17], -0.847 (inactive); in experiment [18] it was 0.242 (inactive); in experiment [19] it was -0.24. Besides, the z-score in [20] was -0.137.
As to `C[N+](C)(C)CCCC[C@@H]1NC(=O)[C@@H]2C[C@H](C(=O)NCCCCCNC(=O)CS)[C@H](c3ccc(O)cc3)N2C1=O`, the composite z-score was 0.684 in experiment [1]; -0.101 in [5]; -0.128 in experiment [6]; 0.348 in experiment [7]; 0.305 in experiment [8]; 1.42 in experiment [9]. Further, the composite z-score in [11] is -0.0536. Besides, the z-score in [2] is -0.244 (inactive); in [3], -0.398 (inactive); in [4], -0.757 (inactive); in [10] it was 1.18 (inactive); in experiment [12] it was 0.453 (inactive); in experiment [13], -1.65 (inactive). The z-score in experiment [14] is -4.23 (inactive); in experiment [15], -2.4 (inactive); in [16], 1.4; in experiment [17] it was 0.621 (inactive); in experiment [18], 0.774 (inactive); in [19], 2.12. Also, the z-score in experiment [20] is -0.215.
Consider `C=CCNC(=O)[C@@H]1[C@H]2C(=O)O[C@H](c3ccccc3)[C@H](c3ccccc3)N2[C@H](c2ccc(O)cc2)[C@@]12C(=O)Nc1ccc(C#Cc3ccc(OC)cc3)cc12`, for which the composite z-score in [1] was determined as 0.212; in experiment [5], 1.16; in experiment [6], 0.0228; in experiment [7] it was 0.248; in experiment [8], 0.286; in experiment [9] it was 0.551. Moreover, the composite z-score in experiment [11] amounted to 0.159. Moreover, the z-score in experiment [2] was -4.8 (inactive); in experiment [3], -0.0784 (inactive); in experiment [4], -1.25 (inactive); in [10] it was 2.73 (inactive); in [12] it was 1.27 (inactive); in [13], -0.224 (inactive). Moreover, the z-score in [14] was 0.375 (inactive); in experiment [15], -0.957 (inactive); in experiment [16], 0.98; in experiment [17], 1.35 (inactive); in [18] it was 1.23 (inactive); in [19], 0.0881. The z-score in experiment [20] is -0.629.
